Experimental data published in PubChem BioAssay (Tox21).
Where “and” joins values, the source holds several entries; their conditions need not be identical. Equal values may be shown once. Records with an inconclusive call do not appear. Calls of active or inactive are those of the source. Unless noted, calls come from the whole dose curve; as a rule, active = well fitted curve in the direction sought with a large enough effect in the repeat runs; inconclusive = weak or mixed curves; inactive = no such curve, though single readings can be large; an effect the other way counts as inactive or inconclusive.

Experiments:
[1] = qHTS assay for small molecules that induce genotoxicity in human embryonic kidney cells expressing luciferase-tagged ATAD5 (AID 651632); note: nearly all actives have a fitted effect of over 15% in size
Outline: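 A rise in luciferase signal from ATAD5-tagged HEK293T cells marks genetic stress. Cells were exposed to compounds for 16 hr at 37C, 5% CO2, then luciferase was quantified after a 30 min room-temperature incubation with Amplite.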

[2] = qHTS assay for small molecule agonists of the p53 signaling pathway - cell viability (AID 651633; calls by dose curve; note: nearly all actives have a fitted effect of over 30% in size; note: potency is the fitted concentration of half-maximal effect)
Outline: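 Viability counter-read: CellTiter-Glo luminescence (30 min, room temperature) in the same p53RE-bla plates. These plates had been exposed to compounds for 16 h at 37 C.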

[3] = qHTS assay for small molecules that induce genotoxicity in human embryonic kidney cells expressing luciferase-tagged ATAD5 - cell viability (AID 651634; calls by dose curve; note: nearly all actives have a fitted effect of over 25% in size; note: potency is the fitted concentration of half-maximal effect)
Outline: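 Cytotoxicity counter-readout: after 15.5 hr compound treatment at 37C, live-cell protease activity in ATAD5-luciferase HEK293T cells measured by CellTiter-Fluor fluorescence, 30 min development at 37C.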

[4] = qHTS assay for small molecule disruptors of the mitochondrial membrane potential - cell viability (AID 720634; calls by dose curve; note: nearly all actives have a fitted effect of over 20% in size; note: potency is the fitted concentration of half-maximal effect)
Outline: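 Cytotoxicity was quantified from ATP content by CellTiter-Glo luminescence in the same wells as the MMP dye read-out. HepG2 (2,000 cells/well) were plated overnight and exposed to compounds for 1 hr at 37 C.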

[5] = qHTS assay for small molecule disruptors of the mitochondrial membrane potential (AID 720635); note: potency is the fitted concentration of half-maximal effect
Outline: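 Mitochondrial membrane potential tracked with Mito-MPS dye, red aggregates (ex 540/em 590 nm) against green monomers (ex 490/em 535 nm). Compound treatment 1 hr at 37C, dye 30 min in HepG2.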

[6] = qHTS assay to test for compound auto fluorescence at 590 nm (red) in HepG2 cells (AID 720674)
Outline: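 Red autofluorescence (Ex/Em 540/590 nm, Rose Bengal sodium equivalents) was measured in HepG2 cells, 2,000 per well in MEM plus 10% FBS, plated overnight at 37 C. Readings were taken 1 hr after adding 23 nL compound or DMSO, at 37 C and 5% CO2.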

[7] = qHTS assay to test for compound auto fluorescence at 535 nm (green) in HepG2 cells (AID 720675)
[8] = qHTS assay to test for compound auto fluorescence at 460 nm (blue) in HEK293 cells (AID 720678)
Outline: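 After cell attachment (4-5 hr, 37C), compounds were pinned onto HEK293 monolayers in 10% dialyzed FBS medium. The blue channel (405/460 nm) was read following overnight culture. Equivalency was calculated against triamterene.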

[9] = qHTS assay to test for compound auto fluorescence at 590 nm (red) in HEK293 cells (AID 720679)
Outline: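 Plates of HEK293 cells (10% dialyzed FBS) are treated with 23 nL compound or DMSO vehicle after a 4-5 hr attachment period, incubated overnight at 37C, and read for red fluorescence at 540/590nm.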

[10] = qHTS assay to test for compound auto fluorescence at 460 nm (blue) in HEK293 cell free culture (AID 720681); note: potency is the fitted concentration of half-maximal effect
Outline: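 Blue fluorescence (Ex 405/Em 460 nm, triamterene-equivalent) was read immediately after pin transfer of compound or DMSO into medium (DMEM, 10% FBS) without cells.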

[11] = qHTS assay to test for compound auto fluorescence at 535 nm (green) in HEK293 cell free culture (AID 720682)
Outline: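 Each library compound, or DMSO control, is added by pintool to medium alone, comprising DMEM and 10% FBS. Emission at 535 nm following 485 nm excitation is quantified against fluorescein.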

[12] = qHTS assay to test for compound auto fluorescence at 590 nm (red) in HEK293 cell free culture (AID 720683)
Outline: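 Red-channel autofluorescence of compounds in culture medium (DMEM, 10% FBS), no cells, measured at 540/590 nm. Rose Bengal sodium is the reference fluorophore for equivalence.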

[13] = qHTS assay to test for compound auto fluorescence at 590 nm (red) in HepG2 cell free culture (AID 720684)
Outline: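 No cells present: MEM + 10% FBS only. Compound pinned in, red label read (540/590 nm). Activity = fluorescence equivalent to Rose Bengal sodium.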

[14] = qHTS assay to test for compound auto fluorescence at 460 nm (blue) in HepG2 cell free culture (AID 720685); note: potency is the fitted concentration of half-maximal effect
Outline: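 Cell-free plates of MEM plus 10% FBS received 23 nL compound or DMSO vehicle; blue-channel (405/460 nm) intensity scored against triamterene as reference fluorophore.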

[15] = qHTS assay to test for compound auto fluorescence at 535 nm (green) in HepG2 cell free culture (AID 720686)
[16] = biological target: Glucocorticoid receptor (Homo sapiens) (UniProt P04150); experiment: qHTS assay to identify small molecule agonists of the glucocorticoid receptor (GR) signaling pathway (AID 720691; active = well fitted activation curve with a large enough effect in the signal ratio in the repeat runs, not every such curve was filed as active; the % refers to the signal ratio)
Outline: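 Agonist-mode qHTS in HeLa cells stably expressing a glucocorticoid-response-element beta-lactamase reporter. Fluorescence intensity read with FRET substrate (2 h, room temperature) after 18 h compound treatment at 37 C.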

[17] = qHTS assay for small molecule agonists of the p53 signaling pathway (AID 651631; calls by dose curve; note: nearly all actives have a fitted effect of over 15% in size; note: potency is the fitted concentration of half-maximal effect)
Outline: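 Beta-lactamase reporter activity under p53 response elements was quantified in HCT-116 cells by FRET fluorescence, following 16 h incubation with test compounds at 37 °C and 2 h substrate development at room temperature.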

[18] = qHTS assay to test for compound auto fluorescence at 535 nm (green) in HEK293 cells (AID 720680)
[19] = qHTS assay to test for compound auto fluorescence at 460 nm (blue) in HepG2 cells (AID 720687); note: potency is the fitted concentration of half-maximal effect
Outline: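 Blue-channel autofluorescence (Ex/Em 405/460 nm, triamterene-equivalent) was measured after 1 hr compound exposure at 37 C, 5% CO2. Cells were HepG2, plated overnight at 37 C in MEM plus 10% FBS.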

[20] = biological target: Glucocorticoid receptor (Homo sapiens) (UniProt P04150); experiment: qHTS assay to identify small molecule antagonists of the glucocorticoid receptor (GR) signaling pathway (AID 720692; active = well fitted inhibition curve with a large enough effect in the signal ratio in the repeat runs, not every such curve was filed as active; the % refers to the signal ratio)
Outline: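 Inhibition of dexamethasone-driven (5 nM final) beta-lactamase expression was measured in GRE-reporter HeLa cells over 18 h at 37C. Fluorescence was read after 2 h with the B/G FRET substrate at room temperature.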
% is set by controls: 0 for no effect and ±100 for the full control effect; tags give direction and shape of the fitted curve or compound fluorescence and quenching.

Chain of Glucocorticoid receptor (Homo sapiens) (P04150 whole entry, looked up): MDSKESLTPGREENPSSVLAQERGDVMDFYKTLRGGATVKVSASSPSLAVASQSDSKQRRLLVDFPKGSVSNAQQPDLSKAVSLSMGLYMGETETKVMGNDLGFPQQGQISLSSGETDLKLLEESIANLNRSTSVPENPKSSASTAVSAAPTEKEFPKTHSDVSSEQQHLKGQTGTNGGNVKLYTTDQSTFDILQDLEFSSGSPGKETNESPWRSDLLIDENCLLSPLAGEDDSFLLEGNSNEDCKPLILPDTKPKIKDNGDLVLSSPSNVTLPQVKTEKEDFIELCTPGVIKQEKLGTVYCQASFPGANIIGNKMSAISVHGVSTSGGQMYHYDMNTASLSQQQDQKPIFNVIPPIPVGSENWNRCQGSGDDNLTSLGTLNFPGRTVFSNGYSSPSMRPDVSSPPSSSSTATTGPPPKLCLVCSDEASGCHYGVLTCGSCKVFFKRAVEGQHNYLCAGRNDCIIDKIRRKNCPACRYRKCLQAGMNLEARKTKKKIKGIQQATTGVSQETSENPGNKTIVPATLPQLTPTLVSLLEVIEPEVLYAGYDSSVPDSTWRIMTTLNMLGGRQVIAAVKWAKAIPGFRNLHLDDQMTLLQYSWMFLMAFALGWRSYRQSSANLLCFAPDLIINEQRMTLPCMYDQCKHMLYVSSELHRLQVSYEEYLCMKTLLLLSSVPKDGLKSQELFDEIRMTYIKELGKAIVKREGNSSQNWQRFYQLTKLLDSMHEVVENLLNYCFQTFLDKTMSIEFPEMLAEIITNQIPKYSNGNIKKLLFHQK

Cl[Si](Cl)(c1ccccc1)c1ccccc1
active: Potency [5] 5.57 µM
inactive: Potency [1] | Potency [2] | Potency [3] | Potency [4] | Potency [6] | Potency [7] | Potency [8] | Potency [9] | Potency [10] | Potency [11] | Potency [12] | Potency [13] | Potency [14] | Potency [15] | Potency [16]

O=S(=O)(O)c1ccc(Nc2nc(Nc3ccc(/C=C/c4ccc(Nc5nc(Nc6ccc(S(=O)(=O)O)cc6)nc(N(CCO)CCO)n5)cc4S(=O)(=O)O)c(S(=O)(=O)O)c3)nc(N(CCO)CCO)n2)cc1
inactive: Potency [2] | Potency [3] | Potency [4] | Potency [6] | Potency [7] | Potency [9] | Potency [18] | Potency [11] | Potency [12]
active: Potency [17] 41.3 µM | Potency [10] 25.1 µM | Potency [14] 35.5 µM [fluorescent] | Potency [19] 35.5 µM [fluorescent]

CC(=O)CC(=O)Nc1ccc(S(=O)(=O)O)cc1
inactive: Potency [17] | Potency [2] | Potency [3] | Potency [6] | Potency [9] | Potency [18] | Potency [10] | Potency [11] | Potency [13] | Potency [14] | Potency [15] | Potency [19] | Potency [16]

CC(C)Cn1cnc2c(N)nc3ccccc3c21
inactive: Potency [1] | Potency [2] | Potency [3] | Potency [4] | Potency [5] | Potency [7] | Potency [8] | Potency [9] | Potency [18] | Potency [10] | Potency [11] | Potency [12] | Potency [13] | Potency [14] | Potency [19] | Potency [16] | Potency [20]

CCCCCCCCCCCCCCCC[N+](C)(C)CC
inactive: Potency [1] | Potency [6] | Potency [7] | Potency [8] | Potency [9] | Potency [18] | Potency [10] | Potency [11] | Potency [12] | Potency [14]
active: Potency [2] 26.6 µM and 61.3 µM | Potency [3] 29.8 µM and 24.4 µM | Potency [4] 61.3 µM | Potency [5] 6.68 µM and 27.4 µM

CCOc1ccc2ccccc2c1C(=O)N[C@@H]1C(=O)N2[C@@H]1SC(C)(C)[C@@H]2C(=O)O
inactive: Potency [1] | Potency [2] | Potency [3] | Potency [4] | Potency [5] | fluorescence, relative to Rose Bengal [6] 0.528% [at 18.6 µM] | fluorescence, % of fluorescein control [7] -0.0692% [at 18.6 µM] | fluorescence, % of triamterene [8] 0.458% [at 18.6 µM] | fluorescence, % of fluorescent control [9] 0.326% [at 18.6 µM] | fluorescence, % of fluorescein [18] 0.0057% [at 18.6 µM] | fluorescence, % of fluorescent control [10] 0.309% [at 18.6 µM] | activity change [11] 0.0527% [at 18.6 µM, stronger effect = higher value] | fluorescence, % of fluorescent control [12] 0.0898% [at 18.6 µM] | fluorescence, % of Rose Bengal [13] -0.0711% [at 18.6 µM] | fluorescence, % of fluorescent control [14] 0.462% [at 18.6 µM] | fluorescence, % of fluorescein control [15] 0.0405% [at 18.6 µM] | Potency [16]
